AMA1 RON2 block: qHTS for Inhibitors of AMA1-RON; Towards Development of Antimalarial Drug Lead: Primary Screen; Plasmodium falciparum AMA1 (3D7) - RON2 peptide interaction; AlphaScreen AMA1-biotinylated RON2 peptide binding; 360,000 tested, 0.2% active; Potency, µM (doses to about 58.2 µM), most hits filed as inhibitors; active means well fitted inhibition curve with a large enough effect; inconclusive means small, poorly fitted or top-dose-only effect; inactive means no such curve, though single readings can be large or run the other way; further: nearly all actives have a fitted effect of over 45% in size
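AMA1 (3D7) with his tag at 25 nM final met compounds first, then biotinylated RON2 peptide at 25 nM; detection used donor plus acceptor beads, 10 µg/mL apiece, read by AlphaScreen after 30 min at room temperature.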
Marburg entry inh: qHTS for inhibitors of binding or entry into cells for Marburg Virus; Marburg virus pseudotyped entry inhibition, cell reporter; Potency, µM (top dose mostly 37.8 µM), usual class: inhibitors; 300,000 tested, 1.8% active; calls by dose curve; tested in HEK293 cells
Shiga toxin inh: A qHTS for Small Molecule Inhibitors of Shiga Toxin; Vero cells, Shiga toxin protein synthesis inhibition reporter; inhibition, % at 38.7 µM; 290,000 tested, 9.2% active; AID 2315, 2010; in the data active means inhibition mostly above about 28%, no sharp cut-off; inactive means mostly below about 43%
Lassa entry inh: qHTS for Inhibitors of binding or entry into cells for Lassa Virus; 300,000 tested, 1.2% active; Lassa virus pseudotype entry inhibition, cell reporter; AID 540256, 2011; Potency, µM (titrated, usually from 37.9 µM), most hits filed as inhibitors; calls by dose curve; tested in HEK293 cells; further: nearly all actives have a fitted effect of over 50% in size
CHX counter: Cycloheximide Counterscreen for Small Molecule Inhibitors of Shiga Toxin | max response, % | AID 2314, 2010 | 300,000 tested, 12% active | cell reporter, cycloheximide protein synthesis inhibition counterscreen; in the data active means max response mostly above about 13%, no sharp cut-off; inactive means mostly below about 14%; further: read at 38.3 µM for the half of the compounds with a filed dose
Hits are given with their value; – = inactive; ? = inconclusive; · = no result shown; [ ] = another dose, or the depositor's remark. This excerpt belongs to a sample that is enriched for hits.

SMILES | AMA1 RON2 block | Marburg entry inh | Shiga toxin inh | Lassa entry inh | CHX counter
Cc1cccc(C(=O)O/N=C2\CCCc3ccccc32)c1 | – | – | 41.4 | ? | 24.1
CCN(C(=O)COC(=O)c1cc2ccccc2cc1OC)c1c(N)n(Cc2ccccc2)c(=O)[nH]c1=O | – | · | · | · | ·
Cc1ccc(C(=O)N2N=C(c3cccc(NS(C)(=O)=O)c3)CC2c2cccs2)cc1 (stereo not given) | – | · | – | · | –
C/C(=N\NC(=O)C1CC1)c1ccc(C)c(C)c1 | – | – | – | ? | –
O=C(N/N=C/c1cccc(Oc2ccccc2)c1)c1cccc(O)c1 | – | ? | 57.8 | – | 34.8
COc1cccc(/C=N\NC(C)=O)c1OC/C=C/c1ccccc1 | – | – | – | – | –
CSc1cc(-c2ccncc2)nc(-c2ccc(Cl)cc2)c1 | – | 4.47µM | – | – | –
CCOc1ccc2c(c1)NC(c1cccs1)=NC(c1ccc(F)cc1)=N2 | · | – | · | – | ·
C[C@H](NS(=O)(=O)c1ccccc1)C(=O)OCC(=O)NC(=O)Nc1ccc2c(c1)OCCO2 | – | ? | 86.5 | – | 73.6
COC(=O)c1ccccc1N(C)S(=O)(=O)c1cc2c3c(c1)CCC(=O)N3CCC2 | – | – | · | – | ·
Cc1ccc(C(=O)O/N=C2\CCCc3ccccc32)cc1 | – | – | 61.9 | – | 17.8
O=C(O/N=C1\CCCc2ccccc21)c1cccc(Cl)c1 | – | – | – | – | 13.3
COc1ccc(C/C(C)=N/NC(=O)c2cccnc2)cc1 | – | – | – | – | 26.6
O=C(/C(N=Nc1cccc(C(F)(F)F)c1)=C(/O)c1cccs1)C(F)(F)F | – | ? | 66.3 | ? | 35.5
c1ccc(N2CCN(c3nc4cc5c(cc4s3)OCCO5)CC2)cc1 | – | – | 95.4 | – | 84.1
O=C1NC(=S)N(C(=O)c2ccc(F)cc2)/C1=C/c1ccccc1 | – | ? | – | ? | 14.4
O=C1C(NS(=O)(=O)c2cccs2)=C(N2CCN(c3ccccc3)CC2)C(=O)c2ccccc21 | – | – | 44.1 | ? | –
C/C(=N\NC(=O)C1CC1)c1ccc(OC(F)F)cc1 | – | – | 51.4 | · | –
Cc1ccc(S(=O)(=O)NCCc2cn3ccsc3n2)cc1 | · | · | · | – | ·
COc1ccc(C/C(C)=N/NC(=O)c2ccc(Cl)cc2)cc1 | – | – | 36.9 | – | 14.4
Cc1ccccc1CSCCNC(=O)Nc1ccccc1 | – | · | – | · | 15.1
COC(=O)N/N=C(\C)c1cccc(C(F)(F)F)c1 | – | – | – | – | 28.9
CC(=O)NC1CCCN(O)C(=O)/C=C(\C)CCOC(=O)C(NC(C)=O)CCCN(O)C(=O)/C=C(\C)CCOC(=O)C(NC(C)=O)CCCN(O)C(=O)/C=C(\C)CCOC1=O (stereo not given) | – | · | – | · | –
O=C(N/N=C/c1cccc(Oc2ccccc2)c1)c1cccc(Br)c1 | – | ? | – | ? | –
COc1ccccc1N(C)S(=O)(=O)c1ccc(C(=O)N(C)Cc2ccc(OC(F)F)cc2)cc1 | – | 11.2µM | · | ? | ·
SMILES | AMA1 RON2 block | Marburg entry inh | Shiga toxin inh | Lassa entry inh | CHX counter
C=CCN(c1ccccc1OC)S(=O)(=O)c1cccc(C(=O)OCC(=O)c2c(N)n(C)c(=O)n(C)c2=O)c1 | –[11.6 µM] | ? | · | ? | ·
CC(C)c1ccc2oc(-c3ccc(Cl)c(NC(=O)c4cccs4)c3)nc2c1 | · | – | · | – | ·
C/C(=N\NC(=O)c1ccc(F)cc1)c1cccc(NC(=O)c2cccc(F)c2)c1 | – | · | 35.1 | · | 15.6
CC1=C(C(=O)OCC2CCCO2)C(c2ccc(C)o2)C2=C(CC(c3ccc(F)cc3)CC2=O)N1 (stereo not given) | – | 10µM | – | – | –
C/C(=N\NC(=O)c1cccc(O)c1)c1cccc(NC(=O)c2ccc(F)cc2)c1 | – | · | 68.3 | · | 40.9
CSc1ccccc1C(=O)N1CCN(c2cccc(Cl)c2)CC1 | – | ? | – | 5.62µM | –
COc1ccc(NC(=S)Nc2cccc(S(=O)(=O)N3CCCCC3)c2)cc1 | – | ? | – | – | –
C/C(=N\NC(=O)c1cccc(F)c1)c1cccc(NC(=O)c2ccc(F)cc2)c1 | – | ? | 26.4 | – | 34.9
CC(C)(C)SCCNC(=O)Nc1ccccc1 | –[11.6 µM] | ? | 19.0 | ? | 21.5
COc1ccc(C2=Nc3ccccc3NC(c3cccs3)=N2)cc1 | · | 20µM | · | – | ·
O=C(/C=C/c1cccs1)NNC(=O)c1ccccc1 | – | · | · | · | ·
Cc1cccc(C(=O)O/N=C2\CCSc3ccc(C)cc32)c1 | – | – | – | – | –
NCCc1cc(O)c(O)cc1O | 0.794µM | ? | – | ? | –
COc1cccc(NC(=O)c2oc3ccccc3c2NC(=O)Cc2cccc(C)c2)c1 | · | – | · | – | ·
COc1ccc(C(=O)N/N=C(\C)CC(=O)N2CCN(C=O)CC2)cc1 | – | ? | – | ? | 31.2
CC(C)=NOCc1ccc(-c2cn([C@@H]3COC[C@@H]3O)nn2)cc1 | · | – | · | · | ·
CCCNC(=O)CN1C(=O)NC(c2ccccc2)(c2ccccc2)C1=O | – | – | – | · | –
COc1ccc(/C=C2\C(=O)NC(=S)N2C(=O)c2ccc(F)cc2)cc1 | – | ? | – | – | –
C/C(=N\Nc1ncc(Cl)cc1Cl)c1ccc(OC(F)F)cc1 | – | – | 42.3 | – | 50.2
Cc1ccc(-c2csc3ncnc(N4CCN(Cc5ccccc5)CC4)c23)cc1 | – | · | – | · | –
CCC(C)N(C(=O)Cn1nnc(-c2ccc(Cl)cc2)n1)C1CCS(=O)(=O)C1 (stereo not given) | – | – | · | ? | ·
O=C(O)c1cc(NC(=O)c2cccc(F)c2)cc(NC(=O)c2cccc(F)c2)c1 | – | – | – | – | –
Cc1csc2ncnc(NC3CCN(Cc4ccccc4)CC3)c12 | – | 10µM | – | – | –
Cc1cc2ncn(/N=C/c3ccc4c(c3)OCO4)c2cc1C | – | – | 76.3 | – | 18.4
C/C(=N\NC(=O)c1ccccc1F)c1cccc(NC(=O)c2ccc(C)cc2)c1 | – | – | 58.3 | ? | 33.7
SMILES | AMA1 RON2 block | Marburg entry inh | Shiga toxin inh | Lassa entry inh | CHX counter
COC(=O)N/N=C(\C)c1ccc(OC(F)F)cc1 | – | ? | 79.7 | – | 35.1
C/C(=N\NC(=O)c1ccc(F)cc1)c1cccc(NC(=O)c2ccco2)c1 | – | – | – | – | –
CN(C(=O)CCN1C(=O)S/C(=C\c2ccccc2)C1=O)C1CCS(=O)(=O)C1 (stereo not given) | – | · | – | · | –
c1c2c(cc3sc(N4CCOCC4)nc13)OCCO2 | – | ? | – | 5.17µM | 14.3
c1ccc2nc3c(cc2c1)CCCCCC3 | – | – | – | – | –
CNC(=O)CSc1nnc(NC(=O)Nc2ccccc2)s1 | · | · | · | – | ·
O=C(N/N=C/c1cccc(Oc2ccccc2)c1)c1ccccc1Br | – | ? | – | 6.51µM | –
Cc1cc(C(=O)N2CCN(c3cccc(Cl)c3)CC2)c(C)o1 | – | 6.31µM | – | ? | –
CC/C(=N\NC(C)=O)c1ccc(OC(F)F)cc1 | · | · | – | · | –
O=S(=O)(c1cccs1)N1CCN(c2ccccc2)CC1 | – | – | – | – | –
Clc1cccc2sc(N3CCN(c4ccccc4)CC3)nc12 | – | – | – | ? | –
c1ccc2nc3c(cc2c1)CCCCC3 | – | · | 44.1 | · | 29.7
NC(=O)c1ccc(C(=O)N/N=C/c2cccc(Oc3ccccc3)c2)cc1 | – | – | – | – | –

Compound activity (PubChem)
